The whole screen tested about 52,000 compounds, of which about 1,700 (3.3%) were called active. No stated cut-off is given here; in the data, active means survival mostly below about 52% (no sharp cut-off); inactive means mostly above about 56%. The full list was thinned out, with actives kept by preference.
tested on: Wild type; experiment: S. aureus survival, RN4220 and DeltatarO strains – OD600, teichoic acid synthesis inhibitors, primary screen (AID 463173); details: S. aureus RN4220 wild type/DeltatarO growth, OD600, 18 h, hits give low values, screened at 18.75 µg/mL (by protocol)

Structure (SMILES)	survival
COc1ccc(-n2ncc3c(NC(C)(C)CO)ncnc32)cc1	59% (inactive)
Cc1ccc(C)c(Cn2c(=O)n(Cc3ccc4c(c3)OCO4)c(=O)c3oc4ccccc4c32)c1	89% (inactive)
COc1ccc2nc(N(Cc3cccnc3)C(=O)c3ccco3)sc2c1	70% (inactive)
COc1ccccc1NC(=O)c1ccc(C)o1	104% (inactive)
c1ccc(CNc2nnnn2-c2ccccc2)cc1	106% (inactive)
CC(C)CCNc1ccc(-c2ccc(Cl)cc2)nn1	106% (inactive)
CC1CCN(C(=O)Cn2c(SCC(=O)Nc3ccc(F)cc3)nc3ccccc32)CC1	70% (inactive)
CCN(CC)CCOC(=O)c1ccc(NC(=O)c2cc3c(s2)-c2ccccc2OC3)cc1	5% (active)
CC(=O)NC1Sc2ccccc2N=C1c1ccccc1 (stereo not drawn)	112% (inactive)
COc1ccc(CNc2nc(-c3ccc(OC)cc3)cc(C(F)(F)F)n2)cc1	-5% (active)
CCOCCc1nn2c(=O)cc(COC(=O)c3cccc(C)c3)nc2s1	-6% (active)
Cc1cccc(S(=O)(=O)Nc2cccc(-c3ccc(N4CCCCC4)nn3)c2)c1	69% (inactive)
Brc1ccc2nc(SCCOc3ccccc3)[nH]c2c1	0% (active)
CCOc1ccc(C(=O)/C=C/c2cn(CC(O)CN3CCCCCC3)c3ccccc23)cc1 (stereo not drawn)	26% (active)
COc1ccc(-c2nc(CCNC(=O)c3cccs3)cs2)cc1OC	159% (inactive)
Cc1ccc(Cn2cc(S(=O)(=O)c3ccccc3)c(=O)c3cc(F)c(N4CCOCC4)cc32)cc1	58% (inactive)
CCC(C)Cn1c(/C=C/c2ccccc2)nc2ccccc21 (stereo not drawn)	1% (active)
COC(=O)c1c(NC(=O)CCCOc2ccc(C(C)(C)C)cc2)sc2c1CCC(C)C2 (stereo not drawn)	30% (inactive)
COc1ccc(-c2noc(N3CCC(C(=O)N4CCN(c5ccccc5F)CC4)CC3)n2)cc1	108% (inactive)
COc1cccc(OCc2nc3ccccc3n2C)c1	84% (inactive)
COc1ccccc1NC(=O)CCCc1nnc2n(C)c(=O)c3sccc3n12	97% (inactive)
Cc1cccc(Cn2c(COc3ccccc3)nc3ccccc32)c1	-11% (active)
CSc1ncc(C(=O)NCc2ccc(F)cc2)c(-c2ccccc2)n1	87% (inactive)
Cc1nn(C)c(C)c1NC(=O)CSc1nccc(-c2ccc(Cl)cc2)n1	100% (inactive)

Structure (SMILES)	survival
CCc1cccc(NC(=O)Cn2c(C(=O)OC)cc3occc32)c1	83% (inactive)
COc1ccc(CNC(=O)Cn2ncc3c([nH]c4ccccc43)c2=O)cc1	63% (inactive)
COc1cc(OC)c(NC(=O)Cn2c(=O)nc(-c3ccccc3)c3ccccc32)cc1Cl	68% (inactive)
Cc1cc(C)c2c(NC(=O)c3ccccc3Cl)c(C(=O)Nc3ccc(C)c(C)c3)sc2n1	64% (inactive)
COc1ccc(OC)c2sc(N3CCN(C(=O)C4CC4)CC3)nc12	-6% (active)
COc1cc(-c2nnn(CC(=O)Nc3ccc(OC(F)(F)F)cc3)n2)cc(OC)c1OC	92% (inactive)
N#C/C(=C\c1cn(CC(=O)N2CCCC2)c2ccccc12)C(=O)NC1CC1	103% (inactive)
CCOc1ccc(-c2c(C)nn3c(C)c(C(=O)Nc4cc(C)cc(C)c4)cnc23)cc1OCC	133% (inactive)
O=C1NC(=O)C(Nc2ccccc2Cl)S1 (stereo not drawn)	108% (inactive)
O=C(Cn1ncc2c([nH]c3ccccc32)c1=O)NCc1cccc(Cl)c1	-3% (active)
Cc1ccc2sc(N3CCN(C(=O)CCS(=O)(=O)c4ccc(Cl)cc4)CC3)nc2c1C	75% (inactive)
CCN(CC)CCCNC(=O)c1ccc2c(c1)sc1nc(-c3ccc(C)cc3)cn12	8% (active)
CCOC(=O)c1c(-c2ccc(C)cc2)csc1NC(=O)c1nc(SC(C)C)ncc1Cl	85% (inactive)
Cc1ccccc1NC(=O)C(=O)NCC1(c2ccccc2)CCCC1	94% (inactive)
CCC(=O)N1CCc2cc(S(=O)(=O)N(C)c3cccc(C)c3)ccc21	86% (inactive)
Cc1cc(C)cc(NC(=O)c2cc(S(=O)(=O)NCCC3=CCCCC3)ccc2F)c1	80% (inactive)
CC(C)c1ccc2oc(-c3ccc(NC(=O)c4cc5ccccc5o4)cc3)nc2c1	61% (inactive)
CCCn1c(CNC(=O)c2ccc(F)cc2)nc2ccccc21	69% (inactive)
COc1ccc(N(Cc2cccs2)C(=O)COc2cccc(C)c2C)cc1	12% (active)
CCOC(=O)c1c(NC(=O)c2cc3nc(-c4ccccc4)cc(C(F)(F)F)n3n2)sc2c1CCC(C)C2 (stereo not drawn)	65% (inactive)
COc1ccc(C(=O)Nc2ccccc2C(=O)OCc2cc(=O)n3nc(C4CC4)sc3n2)cc1	67% (inactive)
Cc1ccc(-n2ncc(C(=O)NCc3ccccn3)c2C2CCN(C(=O)OC(C)(C)C)CC2)c(C)c1	45% (inactive)
Cc1ccccc1Cn1nnc2c(=O)[nH]c(C3CCN(C(=O)c4ccccc4)CC3)nc21	25% (inactive)
COC(=O)c1ccc(NC(=O)C2(S(=O)(=O)c3ccc(C)cc3)CC2)cc1	133% (inactive)

Structure (SMILES)	survival
Cc1ccc(C)c(N2CCN(C(c3ccccc3)c3nnc(-c4ccccc4)o3)CC2)c1 (stereo not drawn)	1% (active)
CC(=O)N1c2ccc(S(=O)(=O)NCC3CCC(C(=O)Nc4cccc(C)c4)CC3)cc2CC1C (stereo not drawn)	91% (inactive)
O=C1NC(NS(=O)(=O)c2ccccc2)(C(F)(F)F)C(=O)N1c1ccc(F)cc1 (stereo not drawn)	76% (inactive)
C=C(C)Cn1c(=O)c2c(nc3n2CCN3c2ccc(F)cc2)n(C)c1=O	85% (inactive)
Cc1ccc(N(C)C(=O)C2CCN(S(=O)(=O)c3cn(C)cn3)CC2)cc1	10% (active)
Cc1cc(OC(=O)c2cc(-c3ccc4c(c3)OCCO4)on2)ccc1Cl	-6% (active)
Cc1ccc(N(CC(=O)Nc2ccc(Br)c(C)c2)S(=O)(=O)c2cccs2)cc1	82% (inactive)
CCc1nc(Nc2ccc(F)c(Cl)c2)c2c3c(sc2n1)CCCC3	-1% (active)
CN(C)c1ccc(CNC(=O)C2CCN(c3nc4ccccc4[nH]3)CC2)cc1	45% (inactive)
Cc1ccc(NC(=O)Nc2nc3c(s2)CCCCCC3)cc1C	69% (inactive)
COc1cc(OC)c(NC2(c3ccccc3)C(=O)c3ccccc3C2=O)cc1Cl	65% (inactive)
CCCN(C(=O)C(C)C)c1nnc(-c2cc(OC)c(OC)c(OC)c2)s1	120% (inactive)
CCNC(=S)N1CCC(n2cnc3ccccc32)CC1	98% (inactive)
COc1ccc(C(=O)NC(c2ccc(Cl)cc2)c2cc(Cl)c3cccnc3c2O)cc1 (stereo not drawn)	79% (inactive)
Cc1cccc(Cc2c(C)nc3nc(SCc4ccccc4C)nn3c2C)c1	87% (inactive)
COc1ccc(C2C=C(c3ccccc3)Nc3nc(NS(=O)(=O)c4ccc(C)cc4)nn32)cc1 (stereo not drawn)	66% (inactive)
Cc1[nH]n2c(=O)cc(-c3ccc(Cl)cc3)nc2c1-c1ccccc1	-17% (active)
CCCCNC(=O)CCn1c(=O)c2ccccc2n(Cc2cccc(Cl)c2)c1=O	94% (inactive)
Cc1ccc(-c2nnn(CC(=O)N(Cc3ccccc3)C(C(=O)NC3CCCC3)c3ccco3)n2)cc1 (stereo not drawn)	99% (inactive)
Cn1c(COc2ccccc2C(C)(C)C)nc2ccccc21	-17% (active)
COc1ccc(C)cc1NC(=O)N(C(C)C)C1CCN(C(C)=O)CC1	85% (inactive)
CCCCc1nc2ccccc2n2c(-c3ccc(OC)cc3)c3c(=O)n(C)c(=O)n(C)c3c12	52% (inactive)
O=S(=O)(c1ccccc1)c1nc(-c2cccs2)oc1N1CCCCC1	123% (inactive)
O=C(c1cccs1)c1cn(CCOc2ccccc2F)c2ccccc12	75% (inactive)

Structure (SMILES)	survival
Cc1cc(Br)ccc1NC(=O)C1CCN(S(=O)(=O)c2ccc(Br)s2)CC1	70% (inactive)
COc1cccc(CNC(=O)c2cc3c(s2)-c2ccccc2OC3)c1	65% (inactive)
COc1cccc(N2CCN(Cc3nnc(-c4ccc5c(c4)OCO5)o3)CC2)c1	102% (inactive)
CC(C)C(=O)Nc1nnc(SCc2cc(=O)n3ccccc3n2)s1	117% (inactive)
Cc1ccc(CN2CCCn3nc(C(=O)NC(C)C)cc3C2=O)cc1	-2% (active)
CCOc1ccccc1NC(=O)CSC1=Nc2ccccc2C2=NC(CC(=O)NC3CCCCC3)C(=O)N12 (stereo not drawn)	81% (inactive)
O=C1CC(c2ccc(Br)cc2)c2c(ccc3ccccc23)N1 (stereo not drawn)	39% (inactive)
COc1ccc(N2CCN(c3nc4ccc(C)cc4n4nnnc34)CC2)cc1	-6% (active)
COc1ccc(OCCn2cc(C(=O)C3CCCCC3)c3ccccc32)cc1	31% (inactive)
COc1ccc(-c2noc(C(C)NC(=O)c3ccco3)n2)cc1 (stereo not drawn)	107% (inactive)
COc1cccc(CNC(=O)c2c(C)nn(-c3cccc(C)c3)c2-n2cccc2)c1	71% (inactive)
Cc1ccc2oc(-c3ccc(C)c(NC(=O)C(C)(C)Oc4ccc(Cl)cc4)c3)nc2c1	43% (inactive)
COc1ccc(NC(=O)CCc2c(C)nc3c(-c4ccc(F)cc4)c(C)nn3c2C)c(OC)c1	78% (inactive)
CCc1ccc(C(=O)c2cn(CC(=O)Nc3ccc4c(c3)OCO4)c3cc(OC)c(OC)cc3c2=O)cc1	107% (inactive)
CCOC(=O)c1nc(N2CCN(c3ccc(F)cc3)CC2)c2c(C)noc2n1	14% (active)
Cc1ccc(C(=O)N2CCN(c3ccccc3)CC2)cc1	112% (inactive)
COC(=O)c1sc2cccc(F)c2c1S(=O)(=O)Nc1ccc(C)cc1Cl	63% (inactive)
COC(=O)c1cnc(N2CCN(c3ccccc3F)CC2)c2ccccc12	93% (inactive)
Cc1ccc(C)c(CSc2c(C(C)C)cnc3c2c(=O)n(C)c(=O)n3C)c1	126% (inactive)
COc1ccc(NS(=O)(=O)c2ccc3nc(-c4ccccc4)[nH]c3c2)cc1	81% (inactive)
CCOC(=O)c1ccc(NC(=O)CC2Nc3cccc4cccc(c34)NC2=O)cc1 (stereo not drawn)	-13% (active)

From PubChem BioAssay AID463173 (ICCB-Longwood Screening Facility, Harvard Medical School, 2010)
